These results are taken from PubChem BioAssay.

The other results are listed elsewhere or left out. Values without a mark were called inactive. Active and inactive are the calls of the source.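 The calls were made as follows, unless noted: active = mean inhibition of at least 40% at 20 µM; inactive = the rest.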

Protein Mdm4 (Homo sapiens) + E3 ubiquitin-protein ligase Mdm2 (Homo sapiens), sequence (O15151 whole entry, looked up): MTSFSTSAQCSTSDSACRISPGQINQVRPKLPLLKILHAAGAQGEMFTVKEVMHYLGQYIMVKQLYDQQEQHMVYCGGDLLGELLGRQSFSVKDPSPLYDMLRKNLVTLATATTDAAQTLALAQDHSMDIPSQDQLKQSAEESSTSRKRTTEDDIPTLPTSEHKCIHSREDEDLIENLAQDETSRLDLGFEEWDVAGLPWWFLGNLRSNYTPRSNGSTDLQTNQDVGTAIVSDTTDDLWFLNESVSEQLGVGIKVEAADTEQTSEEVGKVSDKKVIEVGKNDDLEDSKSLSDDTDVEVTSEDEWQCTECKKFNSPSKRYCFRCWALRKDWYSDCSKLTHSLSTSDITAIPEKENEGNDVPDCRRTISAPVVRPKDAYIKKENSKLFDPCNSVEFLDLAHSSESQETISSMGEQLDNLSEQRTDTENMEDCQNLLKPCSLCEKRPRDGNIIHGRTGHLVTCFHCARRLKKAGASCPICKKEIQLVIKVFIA
Protein Mdm4 (Homo sapiens) + E3 ubiquitin-protein ligase Mdm2 (Homo sapiens), sequence (Q00987 whole entry, looked up): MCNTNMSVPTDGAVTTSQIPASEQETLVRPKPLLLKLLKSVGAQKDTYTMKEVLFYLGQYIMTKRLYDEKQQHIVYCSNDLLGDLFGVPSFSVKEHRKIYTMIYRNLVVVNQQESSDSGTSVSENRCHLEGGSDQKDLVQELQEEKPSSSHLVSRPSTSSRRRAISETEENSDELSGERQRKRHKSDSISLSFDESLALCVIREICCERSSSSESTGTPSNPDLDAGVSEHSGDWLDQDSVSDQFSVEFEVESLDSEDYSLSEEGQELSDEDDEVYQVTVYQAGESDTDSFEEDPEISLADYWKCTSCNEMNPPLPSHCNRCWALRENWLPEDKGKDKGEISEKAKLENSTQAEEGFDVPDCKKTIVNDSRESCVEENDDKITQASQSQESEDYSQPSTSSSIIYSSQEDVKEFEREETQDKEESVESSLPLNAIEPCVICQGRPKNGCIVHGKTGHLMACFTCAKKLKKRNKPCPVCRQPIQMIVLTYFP

One test has as its target Protein Mdm4 (Homo sapiens) + E3 ubiquitin-protein ligase Mdm2 (Homo sapiens) (UniProt O15151+Q00987). In words: retested Mdm2-MdmX interaction blockers, confirmation, cell-based, luminescence, single concentration, set 2 (AID 504601;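 active = mean inhibition of the luminescence signal across two replicates at or above 26 percent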). Particulars: SaOS-2 split-luciferase Mdm2/MdmX complementation, at 8 µM, stronger effect = higher value.
Broadly, the inhibition is the change of the read-out against control, counted positive when it falls. For `O=C(Nc1ccc(C(=O)N2CCOCC2)cc1)Nc1cccc(C(F)(F)F)c1`, the inhibition is 84.2% (active). With `O=[N+]([O-])c1c(NCCO)cc(Sc2nc3ccccc3s2)c2nonc12`, the inhibition is 102% (active). Still for that read-out and setting: with `COc1cc(NC(=O)c2[nH]cnc2C(N)=O)cc(C(=O)Nc2cccc(C(F)(F)F)c2)c1` the figure was 101% (active). Still for that read-out and setting: next, `CCN(CC)S(=O)(=O)c1ccc(NC(=O)c2cccnc2Cl)c(NC(=O)c2cccnc2Cl)c1`: 75.5% (active). The same measure, in the same setting: next, `Cc1ccc(CS(=O)(=O)c2ncc(Cl)c(C(=O)Nc3nnc(C)s3)n2)cc1`: 103% (active); `CCOC(=O)/C(=C\c1ccc([N+](=O)[O-])cc1)C(=O)c1cc(C(C)=O)c(Nc2ccccc2)s1`: 100% (active). For `O=C(CC(O)(C(F)(F)F)C(F)(F)F)Nc1ccc(Cl)c(Cl)c1`, the inhibition was 103% (active).

For the molecule `CC1CCCCC1NC(=O)/C(C#N)=C/C=C/c1ccccc1[N+](=O)[O-]` (configuration not stated), the inhibition is 103% (active). `CCCCCCCCCCOC(=O)Cn1c(COc2ccc(C)cc2)[n+](C)c2ccccc21`: the inhibition was 103% (active). The same measure, in the same setting: next, `CC(=O)Nc1ccc(NC(=O)C(C)OC(=O)c2ccccc2C(=O)c2ccc(Cl)c([N+](=O)[O-])c2)cc1` (configuration not stated): 102% (active).

On to `COc1ccc(C(=O)NC2CCCc3c2cnn3-c2cccc(C)c2C)c(OC)n1` (configuration not stated), for which the inhibition was 102% (active).

For the molecule `COc1ccc(C(CCN(Cc2ccc(OC)c(OC)c2)C(=O)CCl)c2ccccc2)cc1` (configuration not stated), the inhibition was 103% (active). Still for that read-out and setting: with `Cc1cccc(NC(=O)c2nc(S(=O)(=O)Cc3ccccc3)ncc2Cl)c1` the figure was 103% (active). The same measure, in the same setting: with `COc1cccc(/C=N/Nc2cc(C)nc(-c3ccccc3O)n2)c1O` the figure was 99.7% (active); with `Cc1[nH]c(=O)c(C(=O)/C=C/c2ccccc2)c2c1CCCC2`, 103% (active); with `CN(C)CC(O)COc1ccc(C(C)(C)c2ccc(OCC(O)CN(C)C)cc2)cc1` (configuration not stated), 94.2% (active).

Tested on in the next test: not listed separately
Kind of test: Apaf-1 inhibitors, single-dose retest, confirmation, biochemical, fluorescence, DEVD-Rh110, 20 µM (AID 504614).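 Also: plate controls were DMSO wells for no effect and DEVD-CHO caspase inhibitor control wells for full effect.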 The settings on record: reconstituted apoptosome, caspase-3 DEVD-Rh110 fluorescence; at 20 µM; stronger effect = higher value.
In the case of `O=C(O)c1cc(Cl)c(Cl)cc1C(=O)Nc1cccc2ncccc12`, the inhibition is 1.69%. In the case of `O=c1cc(N2CCCCC2)c(-c2ccccc2)nn1Cc1cccc(F)c1`, the inhibition was 18.3%. Still for that read-out and setting: with `Cc1ccc2nc(N3CCN(C(=O)c4ccco4)CC3)sc2c1` the figure was 15.7%; with `CC(=O)Nc1ccc(Nc2cc(C)nc(Nc3ccc(NC(C)=O)cc3)n2)cc1`, 10.4%. The same measure, in the same setting: next, `CCN(CC(=O)NCc1cccs1)C(=O)c1cccc(S(=O)(=O)Nc2ccccc2OC)c1`: 36.9%; `O=[N+]([O-])c1c(NCCO)cc(Sc2nc3ccccc3s2)c2nonc12`: 19.9%. Still for that read-out and setting: next, `Cc1ccc2c(c1)C1CN(C)CCC1N2S(=O)(=O)c1ccc(Oc2ccc([N+](=O)[O-])cc2)cc1` (configuration not stated): 20.2%; `O=C(Cc1cc(=O)[nH][nH]1)N/N=C/c1ccccc1[N+](=O)[O-]`: 5.01%; `CCOC(=O)N1CCC(NC(=O)C(C)n2c3ccccc3c3cnn(C)c(=O)c32)CC1` (configuration not stated): 14%.

Turning to `CCC(=O)Nc1c(S(=O)(=O)c2ccccc2)c2nc3ccccc3nc2n1Cc1ccccc1`, the inhibition was 16.3%. The same measure, in the same setting: next, `CCCCCCCCCCOC(=O)Cn1c(COc2ccc(C)cc2)[n+](C)c2ccccc21`: 81.3% (active); `C=CCn1c(N)c(C(=O)OCC(C)C)c2nc3ccccc3nc21`: 19.4%; `Cc1cc(N2CCCC2)ccc1NC(=O)COc1ccc(Cl)cc1`: 28.9%. Same read-out and setting: with `COC1=C(N2CCOCC2)C(=O)c2ccccc2C1=O` the figure was 29.1%; with `CCN1C(=NCc2ccc(OC)cc2)N[C@@H](CCc2ccccc2)[C@H](C(=O)NCc2ccc(OC)cc2)[C@H]1C`, 4.13%; with `CN1CCN(c2ccccc2NC(=O)COc2ccc(C3CCCCC3)cc2)CC1`, 7.86%. Turning to `COCC(C)OC(=O)c1c(N)n(CCCN2CCOCC2)c2nc3ccccc3nc12` (configuration not stated), the inhibition is 12.4%. Same read-out and setting: next, `CCOC(=O)C1CCN(C(=O)c2cccc(S(=O)(=O)N(CC)c3ccccc3)c2)CC1`: 27.8%; `Cc1ccc(S(=O)(=O)N2CCN(C(=O)c3ccccc3-c3nc4ccccc4s3)CC2)c(C)c1`: 34.1%; `C#CCOCCOCCOCCNc1nc(N2CCN(C(=O)C([C@@H](C)O)n3cc([C@@H](N)CCCCN)nn3)CC2)nc(N2CCN(C(=O)[C@H](CCCCN)n3cc(CN)nn3)CC2)n1` (some centres not stated): 1.31%. As for `c1ccc(C[C@H]2CNCCN2CCC23CC4CC(CC(C4)C2)C3)cc1`, the inhibition is 1.61%.

In the case of `Cc1cc2oc3ccc(NCCC4CCCN4C)cc3c(=O)c2cc1C` (configuration not stated), the inhibition was 10.1%. The same measure, in the same setting: with `Nc1ccc2nn(-c3ccc(Cl)cc3)nc2c1` the figure was 35.8%; with `COc1ccc(NC(=O)CN(Cc2ccccc2)S(C)(=O)=O)cc1OC`, 3.82%. On the same count and under the same terms, next, `O=C(N/N=C\c1cccnc1)c1cc(-c2ccccc2)nc2c(Cl)cccc12`: 11.8%; `Cc1ccc(-c2ccc(/C=N/NC(=O)CN3CCOCC3)o2)cc1[N+](=O)[O-]`: 27.9%.
